Bioassay records: PubChem BioAssay, several laboratories
Anthrax LF prot: inhibitors of Bacillus anthracis lethal factor protease | P15917 | hit rate 0.12% among 360,000 | multiplex microsphere protease cleavage assay, LF | inhibition, % at 10 µM
Autofluor counter: flagged as autofluorescent in microsphere protease counterscreen; compound autofluorescence counterscreen, microsphere flow cytometry; active compounds read high; fluorescence intensity (no concentration beside the values); hit rate 3.1% among 360,000; AID 624483; in the data active = fluorescence intensity above about 16000; inconclusive = no clear call, values can overlap the other calls
BoNT A protease: BoNT A light chain protease inhibition; multiplex microsphere protease substrate cleavage, flow cytometry; inhibition, % at 10 µM; hit rate 0.17% among 360,000; AID 588499
MazEF act: MazEF (E. coli) toxin RNase activation; P0AE70; FAM/BHQ RNA-DNA oligo cleavage fluorescence, 5 h; activation, % at 20 µM; hit rate 0.32% among 350,000; AID 504720; in the data active = activation above about 50%
Target sequence (P0AE70 whole entry, looked up): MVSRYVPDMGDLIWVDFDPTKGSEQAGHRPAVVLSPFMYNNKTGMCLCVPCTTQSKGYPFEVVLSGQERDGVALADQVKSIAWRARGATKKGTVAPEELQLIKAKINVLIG
SSB-PriA inh: blocks PriA binding to SSB C-terminal tail | AlphaScreen SSBct-PriA binding, biotinylated peptide | inhibition, % at 33 µM | hit rate 0.6% among 430,000 | AID 1272365; in the data active = inhibition mostly above about 37%, no sharp cut-off; inactive = mostly below about 20%
BoNT F protease: BoNT F light chain protease inhibition | Multiplex microsphere protease cleavage assay, flow cytometry | inhibition, % at 10 µM | hit rate 0.22% among 360,000; in the data active = inhibition above about 35%, passing the limit was not always enough; inconclusive = no clear call, values can overlap the other calls
Hits are given with their value; n = inactive; u = inconclusive; x = no result given. Most compounds without a hit are left out; they make up all but 3.3% or so of the library. Cut-off read from the data, not from the text of the source, unless noted: active = inhibition above about 30%; inconclusive = no clear call, values can overlap the other calls; inactive = below that.

SMILES | Anthrax LF prot | Autofluor counter | BoNT A protease | MazEF act | SSB-PriA inh | BoNT F protease
O=[N+]([O-])c1ccc(-c2nc(/C=N\O)c3ccccn23)cc1 | x | x | x | x | n | x
CN(C)c1nc2c(c(N)nn2-c2ccc(Cl)cc2)c(=O)o1 | n | 19528 | u | n | n | n
COc1cccc(Nc2cc(C)nc3ccccc23)c1 | n | 20171 | u | n | n | n
COc1ccccc1C1C=C(c2ccccc2)Nc2nnnn21 (configuration not stated) | n | 20241 | u | n | n | n
Cc1cc(OCc2nn[nH]n2)c2c(-c3ccccc3)cc(=O)oc2c1 | n | 20272 | n | n | n | n
CNC(=O)CN1CCC(c2nnc(C(C)C)o2)CC1 | x | x | x | x | n | x
Cc1ccc(S(=O)(=O)Cc2ccc(C(=O)N3CCC4(CC3)OCCO4)o2)cc1 | n | 20005 | n | n | n | n
O=C(c1csc(-c2ccccc2)n1)N1CCCSC[C@@H]1CN1CCCC1 | x | x | x | x | n | x
CCOc1ccc(-n2c(=S)sc3c(=O)[nH]c(SCC(=O)Nc4ccc(CC)cc4)nc32)cc1 | x | x | x | x | n | x
CCOC(=O)/C(C#N)=C/c1cc2ccccc2nc1N1CCCCC1 | n | n | 31 | n | n | n
COc1ccccc1-n1ncc2c(C)nnc(SCC(=O)NCc3ccc(F)cc3)c21 | x | x | x | x | n | x
CN(C)S(=O)(=O)N1CCC(S(=O)(=O)Cc2ccco2)CC1 | x | x | x | x | n | x
COC(=O)CSc1nnc(-c2ccncc2)o1 | n | 16743 | u | n | n | n
CCC(Sc1nc2ncccc2[nH]1)C(=O)NC1CCC(C)CC1 (configuration not stated) | n | n | n | 138.2 | n | n
COc1ccc(S(=O)(=O)Nc2ccc3c(c2)CN(C(=O)c2ccccc2)CC3)c(C)c1 | x | x | x | x | n | x
O=C(c1ccccn1)N1C2C=CCC1CC2 (configuration not stated) | x | x | x | x | n | x
CCOc1cc(NC(=O)c2ccccn2)c(OCC)cc1NC(=O)c1ccccc1 | n | n | n | n | n | n
CSc1ccccc1NC(=O)c1c(C)noc1C | n | 22017 | n | n | n | n
COC(=O)c1c(NC(=O)CCCC(=O)O)sc(C)c1C | n | n | n | n | n | n
CSC1=N/C(=C\c2ccccc2)C(=O)N1C | n | 21913 | n | n | n | n
N#C/C(=C\c1ccc[nH]1)S(=O)(=O)c1ccccc1 | n | 16572 | n | n | n | n
O=C(CNC(=O)c1ccccc1C(=O)O)c1ccccc1 | n | 22929 | n | n | n | n
CCSc1nnc(NC(=O)C(C(F)(F)F)C(F)(F)F)s1 | n | 23475 | n | n | n | n
O=C(Nc1ccccn1)c1ccc([N+](=O)[O-])o1 | n | n | n | n | n | n
N#Cc1ccccc1S(=O)(=O)N1CC[C@H](n2ccnn2)C1 | x | x | x | x | n | x
SMILES | Anthrax LF prot | Autofluor counter | BoNT A protease | MazEF act | SSB-PriA inh | BoNT F protease
Cn1cccc(C(=O)OC2CN(c3nc4c(Cl)cccc4s3)C2)c1=O | x | x | x | x | n | x
CC[C@@H](C(=O)NCCOC)n1cc(-c2nc(-c3ccsc3)no2)ccc1=O | x | x | x | x | n | x
O=C(O)CNS(=O)(=O)c1ccc(F)cc1 | n | 21439 | n | n | n | n
CN(C)c1ccc(N/C=C/C(=O)c2ccccc2)cc1 | n | n | n | 154 | n | n
CCOc1ccc(C(=O)NC(=S)Nc2ccccc2N2CCC(C)CC2)cc1[N+](=O)[O-] | n | u | n | n | n | n
Cc1cccc(-n2c(SCC(=O)N3CCCC3)nc3n[nH]c(C)c3c2=N)c1 | n | 22446 | u | n | n | n
O=C(Cn1cccc1)N1CCN(c2cc3c(nn2)CCCC3)CC1 | x | x | x | x | n | x
COc1ccc(OC)c(Nc2nc(CC(=O)NCc3ccc(F)cc3)cs2)c1 | x | x | x | x | 18 | x
Clc1ccc(CSc2snnc2-c2ccccc2)cc1 | u | u | u | n | n | u
CCSc1nnc(NC(=O)C(CC)(C(F)(F)F)C(F)(F)F)s1 | n | n | n | n | n | n
CC(C)(C)c1ccc(-c2nnc3sc(-c4ccccn4)nn23)cc1 | n | n | n | n | 46 | n
COc1ccc2ncc(S(=O)(=O)c3ccccc3)c(N3CCN(c4ccccc4)CC3)c2c1 | n | n | n | n | n | n
O=C(c1cc(-c2ccncc2)nc2ccccc12)N1CCN(c2ccccn2)CC1 | n | 17502 | n | n | n | n
CCOc1cccc(OCCCCN2CCCCC2)c1 | n | n | n | n | n | n
CCCCCc1nnc(NC(=O)C2CCCO2)s1 (configuration not stated) | n | 20636 | n | n | n | n
